Source: PubChem
NADH coupling = inhibitors of enzymes used to reach an NAD/NADH endpoint. coupled PK/LDH NADH assays, four targets. 0.02% of 65,000 active. IC50, µM (doses to about 10 µM), for the others: top-dose inhibition. AID 774;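 active means single-dose screening hits from any of four coupled enzyme assays that gave an IC50 when retested across doses; inconclusive means no clear call, values can overlap the other calls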;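 further: the DPM-DC format reads NADH fluorescence rather than 340 nm absorbance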
M1 ag = agonists of M1 muscarinic receptor. CHO-M1 cells, Fluo-4 calcium fluorescence, agonist mode; active compounds read high. B-score at 10 µM. 3% of 64,000 active;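 active means fluorescence rise, raw or as B-score row- and column-corrected plate score, outside the 99.7% band of its plate's samples, either direction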
Fluor 339 460 = intrinsic fluorescence of library compounds, ex339/em460 – biochemical, MLSMR library, data from DPM-DC assay, artefact control, profiling panel | AID 709 | fluorescence fold increase at 10 µM | 5.5% of 65,000 active | compound autofluorescence, ex339/em460 nm, NADH buffer; active compounds read high; 1 = no-compound wells, NADH background;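 active means at 10 µM, mean starting fluorescence two-fold or more over control wells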;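 further: signal is the first read of a kinetic run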
Htt clearance = mutant huntingtin protein clearance. HeLa Exon1htt(103Q)mCFP, aggregate imaging; zero = plate's median compound well. inhibition, % at 1.5 µM. 0.42% of 47,000 active. AID 853;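 active means inhibition of aggregate fluorescence above about 70%, also judged a hit by eye on the cell image, limit read from the data, passing the limit was not always enough; inconclusive means no rule stated for this call; inactive means not judged a hit on image review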;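 further: cells exposed to compound for three days before fixation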
M1 antagonist = antagonists of rat M1 muscarinic receptor; P08482; CHO-M1 cells, Fluo-4 calcium, ACh EC80 antagonist mode; active compounds read low; B-score at 10 µM; 3.4% of 64,000 active;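 active means calcium fluorescence response, raw or row-and-column corrected B-score, differing from the plate sample mean either way at a set confidence level, mostly lower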
Target sequence (P08482 whole entry, looked up): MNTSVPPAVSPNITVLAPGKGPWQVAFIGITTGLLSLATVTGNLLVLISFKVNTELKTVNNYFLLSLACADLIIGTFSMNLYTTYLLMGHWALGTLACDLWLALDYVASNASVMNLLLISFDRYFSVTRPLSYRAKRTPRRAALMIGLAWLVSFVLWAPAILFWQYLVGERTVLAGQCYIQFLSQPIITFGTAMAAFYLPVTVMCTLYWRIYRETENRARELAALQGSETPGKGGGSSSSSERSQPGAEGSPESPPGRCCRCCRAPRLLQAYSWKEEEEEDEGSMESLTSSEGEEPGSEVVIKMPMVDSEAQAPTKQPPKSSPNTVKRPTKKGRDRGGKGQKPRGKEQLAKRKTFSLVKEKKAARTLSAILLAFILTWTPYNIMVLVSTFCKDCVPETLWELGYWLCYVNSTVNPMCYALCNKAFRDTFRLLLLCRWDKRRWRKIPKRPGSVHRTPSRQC
Abs 340nm = absorbance at 340 nm | AID 708 | fold change at 10 µM | 65,000 tested, under 10 active | compound absorbance at 340 nm, fold over control;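 active means at 10 µM dose, initial 340 nm absorbance at least 2 fold that of control wells; inactive means change under 2 fold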;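 further: initial absorbance extrapolated from kinetic A340 decline of NADH oxidation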
M1 agonist conf = confirmation of rat M1 muscarinic receptor agonists. shares compounds with M1 ag. CHO-M1 cells, Fluo-4 calcium fluorescence, agonist mode; actives lie on both sides. fluorescence change (max-min) at 10 µM. 19% of 1,700 active. AID 1488;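 active means fluorescence change differs from the solvent-only DMSO control mean at a set confidence level in both duplicate runs; inconclusive means differs from solvent-only control mean in just one of two runs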;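 further: an EC20 dose of acetylcholine follows compound addition during the same imaging run; raw fluorescence intensity difference in instrument units with no normalization to controls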
M4 agonist ctr = rat M4 muscarinic agonism, M1 counter-screen. CHO M4/Gqi5 cells, Fluo-4 calcium fluorescence, agonist mode; actives lie on both sides. shares compounds with M1 ag. fluorescence change (max-min) at 10 µM. AID 1741. 9% of 1,700 active;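 active means fluorescence change differing from the plate's solvent-only control wells at 99.7% confidence in both duplicates, whether higher or lower; inconclusive means differs from solvent controls in only one of two duplicates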
An asterisk follows results filed as active; ? = inconclusive; · = no result given. Most compounds without a hit are left out; they make up all but 9.3% or so of the library.

SMILES	NADH coupling	M1 ag	Fluor 339 460	Htt clearance	M1 antagonist	Abs 340nm	M1 agonist conf	M4 agonist ctr
COc1c2occc2c(OC)c2c(=O)cc(C(F)(F)C(F)(F)F)oc12	3.0%	1.06	1.05	·	0.405	1.04	·	·
CN(C)C=Nc1c(Br)cc(Br)c2nonc12	6.0%	61.5*	0.97	90.7*	-1.89	1	278*	617*
Cc1nn(CC(=O)N(C)C)c(=O)c2ccccc12	8.0%	4.16*	1.08	·	0.409	1.01	-5.58	-24.9
O=C(COc1ncnc2ccccc12)NCCCN1CCCC1=O	12.0%	0.0441	1.76	-72.9	0.0231	1.02	·	·
O=C(CCN1CCc2ccccc21)c1ccc2c(c1)OCCO2	3.0%	-0.937	1.09	·	0.146	1	·	·
O=C(Nc1cccc(-c2nc3ncccc3o2)c1)c1cc2ccccc2o1	11.0%	6.01*	1.17	·	-0.0977	1.04	-17.8	?
COc1ccc(CNCCNC(=O)c2ccco2)c(OC)c1OC	3.0%	0.0392	1.15	·	0.0221	1.04	·	·
COc1cc(NC(=O)Cc2nn(C)c(=O)c3ccccc23)cc(OC)c1	2.0%	0.792	1.02	·	-1	0.99	·	·
O=C1CC(c2ccc(F)c(Br)c2)C2=C(CCCC2=O)N1 (configuration not stated)	3.0%	-0.632	1.05	·	0.288	0.98	·	·
CCN1CCc2c(sc(N)c2C#N)C1	12.0%	11.5*	1.65	-32.9	-1.47	1.04	14.8	3.3
CCOC(=O)C1CCCN(C(=O)CSc2nccn2C)C1 (configuration not stated)	0.0%	-0.0432	0.99	·	-0.261	1.02	·	·
CCOc1ccc(OCC)c(NC(=O)CNS(=O)(=O)c2cccs2)c1	4.0%	-0.394	1.1	·	0.00855	1.03	·	·
CCn1c(C(=O)N2CCC(C(=O)NCCCSC3CCCCC3)CC2)cc2sccc21	3.0%	2.53*	1.08	4.0	0.0921	1	-19*	-48.5
CCN1CCN(c2cc(C)c3cc(NC(=O)c4ccc(Br)o4)ccc3n2)CC1	6.0%	3.02*	1.09	-32.7	-4.38*	1.12	-3.98	-52.5
CSc1nc2sc3c(c2c(=O)n1C)CCCC3	6.0%	0.246	1.1	·	0.601	1.12	·	·
CC1=C(C#N)C(=O)N(C)C(C)(C)C1	6.0%	19.3*	1.21	·	-0.0181	1.03	-10.4	-33.3
COc1cccc(CNC(=O)C(CCSC)NS(=O)(=O)c2ccc3c(c2)oc(=O)n3C)c1 (configuration not stated)	7.0%	0.466	1.12	8.3	-0.779	0.99	·	·
CC(C)C(O)P(=O)(OCc1ccccc1)c1ccc(N(C)C)cc1 (configuration not stated)	10.0%	-0.71	1.09	7.8	-1.67	1.02	·	·
CCc1nnc(NC(=O)CCC(=O)N2CCN(CCOc3ccc(C)cc3)CC2)s1	5.0%	5.1*	1.1	·	-0.406	1.04	-3.62	-25.8
COc1ccc(CC(=O)Nc2cccc(-c3nnc(-c4ccccc4)o3)c2)cc1OC	3.0%	1.4	1.07	-159.9	-0.669	1.02	·	·
CN1CCCc2cc3c(C(F)(F)F)cc(=O)oc3nc21	5.0%	429*	2.21*	22.7	-17.3*	1.04	2526*	2146*
COc1ccc(-n2c(CNC(=O)c3cc(OC)c(OC)c(OC)c3)n[nH]c2=S)cc1	7.0%	·	1.09	-14.2	·	0.98	·	·
O=C(Nc1c(C(=O)N2CCOCC2)cnn1-c1ccccc1)c1ccco1	5.0%	·	1.12	3.7	·	1.01	·	·
CCOC(=O)N1CCN(C(=O)c2ccc3nc(SCc4ccc(F)cc4)n(C)c3c2)CC1	7.0%	4.02*	1.11	-27.0	-2.78*	1.01	?	-68.1
Cc1ccccc1Nc1cc2ccccc2c(=O)[nH]1	13.0%	16.9*	2.75*	·	1.57	1.01	64*	43.6
SMILES	NADH coupling	M1 ag	Fluor 339 460	Htt clearance	M1 antagonist	Abs 340nm	M1 agonist conf	M4 agonist ctr
COc1cccc(C2C=C(c3ccc(Br)s3)Nc3ncnn32)c1OC (configuration not stated)	7.0%	17.6*	1.2	·	-0.959	1.13	170*	156*
CCn1c(N)c(C(=O)NC)sc1=S	13.0%	0.35	1.04	·	0.471	1.09	·	·
c1ccc(Cn2c(-c3ccco3)nc3nc4ccccc4nc32)cc1	12.0%	3.69*	3.69*	47.3	-0.533	1.08	?	?
O=C(Cn1c(=O)n(-c2ccccc2)c(=O)n1CC(=O)N1CCCCC1)N1CCCCC1	5.0%	-0.681	1.03	-25.7	1	1.03	·	·
COCCCNC(=O)C(C#N)c1nc2ccccc2nc1N1CCCC1 (configuration not stated)	5.0%	340*	1.94	-4.3	-1.74	1.03	230*	749*
Cc1ccccc1OCCCCCn1ccnc1	1.0%	-0.691	1.09	-74.0	-0.0444	1.05	·	·
COC(=O)c1ccccc1NC(=O)COC(=O)c1ccc(C)c(NC(=O)c2ccco2)c1	6.0%	5.32*	1.05	-6.1	-0.818	1.01	-11.8	?
COc1ccc(-c2nc(C#N)c(NCc3cccnc3)o2)cc1OC	·	·	·	-18.7	·	·	·	·
Cc1cc2ncn(C3CC(=O)N(Cc4ccccc4)C3=O)c2cc1C (configuration not stated)	2.0%	5.78*	1.08	-24.0	-0.587	1.04	?	-18.1
CC1(C)CC(=O)C=C(NCCN2CCN(C(=O)Nc3ccccc3)CC2)C1	2.0%	-0.149	1.07	·	-0.956	0.98	·	·
CCOC(=O)N1CCC(n2c(SCC(=O)NCc3ccccc3)nc3ccccc3c2=O)CC1	4.0%	3.64*	1.05	40.4	-1.03	0.98	-6.29	-10.9
COc1ccc(CCNC(=O)C2CCC(CNc3c(N4CCCC4)c(=O)c3=O)CC2)cc1OC (configuration not stated)	7.0%	-0.252	1	·	-1.06	0.98	·	·
O=c1c2c3c(sc2nc2sc(CN4CCOCC4)cn12)CCCC3	6.0%	-3.31*	1.36	-21.5	-0.288	1.06	-17.7	?
O=C(NCCn1cccc1)c1cccc2ccccc12	5.0%	5.68*	1.1	-27.9	-0.0133	1.01	-30.8*	-54
Cc1cccc(NC(=O)C(NS(=O)(=O)c2ccc3c(c2)CCC(=O)N3)c2ccccc2)n1 (configuration not stated)	8.0%	0.00288	1.04	20.4	0.0209	1.03	·	·
CCCCNC(=O)CC1Nc2ccccc2NC1=O (configuration not stated)	8.0%	7.87*	1.77	·	-0.477	1.08	29.7	?
COc1cc(C2C(C#N)=C(N)Oc3cc(N(C)C)ccc32)cc2c1OCO2 (configuration not stated)	6.0%	44.8*	1.22	·	-0.252	1.05	206*	203*
O=C1C=C(NC2CC2)C2(CCCCC2)O1	0.0%	-0.0861	1.05	-9.2	0.501	1.04	·	·
CC(C(=O)NCc1ccc2c(c1)OCO2)N1c2cccc3cccc(c23)S1(=O)=O (configuration not stated)	8.0%	0.0355	1.58	·	-1.55	0.99	·	·
O=C(Nc1ccc(O)cc1)c1cc2n(n1)C(C(F)(F)F)CC(c1ccco1)N2 (configuration not stated)	4.0%	-2.34*	1.07	·	0.376	1.03	-10.5	-51.8
O=C(CSc1n[nH]c(=O)n1C1CC1)Nc1cc(Cl)ccc1Oc1ccccc1	5.0%	6.89*	1.11	84.2*	-2.73*	1.03	-13.5	-13.9
COc1ccc(Cn2nnnc2C(C(C)C)N(Cc2ccco2)Cc2cccs2)cc1 (configuration not stated)	5.0%	3.16*	1.17	-7.8	-0.13	0.99	-6.41	?
